From PubChem BioAssay
KCNH2 3.1 block: inhibitors of human KCNH2 3.1 potassium channel isoform | U2OS KCNH2 3.1, thallium flux FluxOr; stronger effect = lower value | activity change, % (tested at about 1.8 µM) | AID 720553 | 340,000 tested, 0.95% active;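 active = maximum activity change below -70%; inconclusive = maximum activity change from -70% to -50%; inactive = maximum activity change above -50%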;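 also: thallium influx rate constant from kinetic fluorescence after stimulation buffer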
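FluxOr-based Tl+ influx in U2OS cells transduced with KCNH2 3.1 virus; rate constants normalized to DMSO controls.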
LDHA inh: blocks human lactate dehydrogenase A. P00338. activity change, % (values are at about 110 or 230 µM). 480,000 tested, 0.15% active. purified LDHA, NADH/diaphorase-resazurin fluorescence; stronger effect = lower value; in the data active = activity change below about -30%; inconclusive = mostly about -25% to -30%
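Human LDH5 at 2 nM final in Tris HCl pH 7.4 with 0.06 mM NADH and 0.2 mM pyruvate, reacted 5 minutes at room temperature. Remaining NADH coupled via diaphorase/resazurin; resorufin fluorescence read at 0 and 20 minutes, normalized to enzyme-free and DMSO wells.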
Chronic BCR inh: inhibitors of chronic active B-cell receptor signaling. 340,000 tested, 0.05% active. Potency, µM (titrated, usually from 46.1 µM), hits mostly inhibitors. ABC-DLBCL IkBa-CBG/CBR reporter, luminescence ratio, 4 h; active = well fitted inhibition curve with a large enough effect in the signal ratio, with a control signal flat, not every such curve was filed as active; inconclusive = small, poorly fitted or top-dose-only effect, or effect the other way, or a change in a side signal; the % refers to the signal ratio
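TMD8 human ABC-DLBCL cells with doxycycline-inducible IκBα–green luciferase fusion and unfused red luciferase, in 0.5% FBS medium; compounds up to 46 uM, 4 h at 37C. Green/red luminescence ratio, filter-overlap corrected, fitted to concentration-response curves.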
12-LOX inh: inhibitors of human 12S-lipoxygenase ALOX12 | 580,000 tested, 1.1% active | P18054 | purified 12hLO, xylenol orange hydroperoxide absorbance | Potency, µM (titrated, usually from 108 µM), hits mostly inhibitors | AID 1671190; active = well fitted inhibition curve with a large enough effect; inconclusive = small, poorly fitted or top-dose-only effect, or another doubt; inactive = no such curve, though single readings can be large or run the other way
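Purified human 12hLO (150 nM final) in 25 mM Hepes, 0.01% Triton X-100, pH 7.0 was preincubated 15 min at room temperature with compound. Then 40 uM arachidonic acid was added, 30 min. Hydroperoxide was read by Fe-XO absorbance ratio 573/405 nm.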
hERG WT inh: blocks the wildtype human KCNH2 potassium channel | Q12809 | U2OS, BacMam KCNH2, thallium flux FluxOr; stronger effect = lower value | activity change, % at 1.84 µM | 340,000 tested, 0.37% active;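 active = maximum activity change below -70%; inconclusive = maximum activity change between -70% and -50%; inactive = maximum activity change above -50%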
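U2OS cells transduced with wild-type KCNH2 virus are loaded with FluxOr dye for 45 min, and thallium flux is measured in kinetic reads before and after stimulation buffer. Rate constants are normalized to DMSO controls.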
ClpP mod: qHTS Assay for Activators of ClpP | 340,000 tested, 1.9% active | purified B. subtilis ClpP, FRET peptide cleavage, 20 min | Potency, µM (highest dose often 57.5 µM) | ATP-dependent Clp protease proteolytic subunit (Bacillus subtilis (strain 168)), P80244; active = well fitted falling curve with a large enough effect; inconclusive = small, poorly fitted or top-dose-only effect; inactive = no such curve, though single readings can be large or run the other way; also: the source files actives as falling curves though it sought activators and does not explain the sign; nearly all actives have a fitted effect of over 65% in size
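Buffer: 100 mM Tris/HCl pH8, 100 mM KCl, 0.05% low protease BSA, 2.5% glycerol, 0.01% Tween-20. ClpP 10 microg/mL final; 20 min RT; delta FRET normalized to ADEP and DMSO controls.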
A number is an active result; n = inactive; u = inconclusive; x = no result given; ! = not confirmed by another sample. A selection: hits, their analogues and other compounds. The true share with any hit is near 3%.

SMILES	KCNH2 3.1 block	LDHA inh	Chronic BCR inh	12-LOX inh	hERG WT inh	ClpP mod
Cc1cc(NC(=O)COC(=O)CC2CCCC2)c([N+](=O)[O-])cc1C	-72	n	n	n	n	n
CC(C)CC(NC(c1ccccc1)(c1ccccc1)c1ccccc1)C(=O)O (stereo not given)	x	n	x	u	x	x
COc1cc(/C=N/NC(=O)CN2CCCCC2)ccc1OCc1ccc(Br)cc1	-90	n	u	n	n	n
CC1CN(C(=O)COC(=O)c2cc(=O)[nH]c3ccccc23)CCO1 (stereo not given)	x	n	x	n	x	x
Cc1ccc(NC(=O)C(C)OC(=O)c2ccc(Cl)nc2)cc1S(=O)(=O)N1CCOCC1 (stereo not given)	n	n	n	n	n	28µM
COC(=O)COc1ccc2c(C)c(-c3ccc(OC)c(OC)c3)c(=O)oc2c1	x	n	x	u	x	x
O=C(c1nc(-c2cccnc2)no1)N1CCN(c2ccc(F)cc2)CC1	x	-33	x	n	x	x
CCCNC(=O)c1c(N)n(-c2cccc(OC)c2)c2nc3ccccc3nc12	n	n	u	n	n	20µM
CCCCNc1nc(N(C)c2ccccc2)nc(-n2ccnc2)n1	n	n	n	n	n	n
O=C(O)C[C@@H]1CCN(C(=O)COc2ccccc2)C[C@@H]1CCN1CCN(c2cccc(C(F)(F)F)c2)CC1	x	x	x	n	x	x
Cc1c(-c2ccccc2)nc2ccccc2c1C(=O)Oc1ccc([N+](=O)[O-])cc1	-77	n	n	n	-87	n
CC1CCC(NC(=O)c2cc3ccccc3c(Cl)n2)CC1 (stereo not given)	x	n	x	39.8µM	x	x
N=C(N)c1cccc(OCc2cccnc2)c1	x	n	x	7.9µM	x	x
COC(=O)C1=C(C(=O)OC)C(c2ccccc2O)c2sc(=O)[nH]c2S1 (stereo not given)	n	n	u	45µM	n	n
Cc1c2cnn(CC(=O)Nc3c(F)c(F)cc(F)c3F)c(=O)c2c(C)n1Cc1ccccc1F	n	n	u	20µM	n	x
CN(C)c1ccc(-c2nc3ccc(Cl)cn3c2Nc2ccc3c(c2)OCCO3)cc1	x	n	x	5.62µM	x	n
S=C1NC2=C(CCc3ccccc32)C(c2ccc(Cl)cc2)N1 (stereo not given)	x	n	x	28.2µM	x	x
COC(=O)C1=C(C)N(c2ccccc2)/C(=C/c2ccco2)C1=O	-73	n	n	n	n	x
Cc1ccc(-c2csc(NC(=O)c3cnc4c(cnn4C(C)C)c3)n2)cc1C	x	n	x	u	x	x
COc1ccc(NC(=O)COc2coc(CN3CCSCC3)cc2=O)cc1OC	x	n	x	u	x	x
COc1ccc(C(C#N)=C2C=C(Cl)C(=NO)C=C2Cl)cc1	n	n	x	u	n	n
Cc1cc(C)cc(C(=O)Nc2c(C(=O)Nc3ccccc3F)oc3ccccc23)c1	x	n	x	n	x	13µM
Cc1ccccc1SCC(=O)OCC(=O)Nc1sccc1C(N)=O	-74	n	n	n	n	n
O=S(=O)(Nc1ccc(Cl)nn1)c1ccccc1	n	n	n	n	n	n
COc1ccc(C(=O)NCC(=O)NCc2ccncc2)cc1	n	n	n	n	n	n
SMILES	KCNH2 3.1 block	LDHA inh	Chronic BCR inh	12-LOX inh	hERG WT inh	ClpP mod
COC(=O)CCC(=O)Nc1ccc(Cl)c(Cl)c1	n	n	n	n	n	n
CCOc1ccc(-n2c(=S)sc3c(=O)n(-c4ccc(F)cc4)c(SCC(=O)O)nc32)cc1	n	n	n	n	-239	n
O=C(O)CCC(=O)N1CCc2cc(S(=O)(=O)N3CCN(c4ccc(F)cc4)CC3)ccc21	-101.0	n	u	n	n	n
CCCCCNC(=O)C(c1ccc(OC)cc1)n1c(=O)c(-c2ccco2)nc2ccccc21 (stereo not given)	x	n	x	5.6µM	x	n
COc1ccc(NC(=O)[C@H]2C[C@H](CCSC)N[C@]23C(=O)Nc2ccc(F)cc23)cc1	x	n	x	u	x	x
Nc1ccc(N2CCOCC2)c2nonc12	n	n	n	39.8µM	n	n
CCc1cccc(NC(=O)c2ccc3c(c2)c(C)c(C)n3Cc2ccc(F)cc2)c1	x	n	x	n	x	20µM
COc1ccccc1N1CCN(CC(=O)N2CCCC2)CC1	n	-37.2	n	n	n	x
O=C(NN1C(=O)c2cc(Br)ccc2NC1c1ccccc1Cl)c1ccncc1 (stereo not given)	n	n	n	n	n	n
O=C1NC(=S)S/C1=C\c1ccc(SCc2ccco2)o1	n	n	u	x	n	n
N#C/C(=C\c1c[nH]c2ccccc12)C(N)=O	n	n	n	u	n	n
O=C(CSc1oc(-c2ccco2)nc1S(=O)(=O)c1ccc(Cl)cc1)NCC1CCCO1 (stereo not given)	n	n	n	7.9µM	n	n
CCCCCCCCCCCCS(=O)C1CCCCC1OC(C)=O (stereo not given)	x	n	x	u	x	x
CCOC(=O)c1c(NC(=S)Nc2ccccc2)sc(C)c1C	n	n	n	n	n	n
O=C(COC(=O)c1c[nH]c2ccccc12)NC(=O)NC1CCCC1	x	n	x	n	x	x
O=C(NC1CCCC1)c1cc(-c2ccco2)nc2ccccc12	x	n	x	u	x	x
Cc1sc(NC(=S)NC(=O)CCc2ccccc2)c(C(N)=O)c1C	n	n	u	n	n	28µM
CCCCCC1=CCC/C1=N\NC(=O)C(N)=O	x	n	x	n	x	x
O=C(Nc1ccccc1)c1cc(-c2ccco2)nc2ccccc12	x	n	x	u	x	x
Cc1cccc(N2CCN(CC(=O)Nc3nccs3)CC2)c1C	n	n	n	u	n	n
COC(=O)C1=C(C)NC2=C(C(=O)CC(C)(C)C2)C1c1ccsc1 (stereo not given)	n	n	n	n	n	28µM
CSc1nc2nc(C(F)(F)F)cc(-c3ccccc3)n2n1	n	n	u	n	n	32µM
CCc1nnc(SCC(=O)Nc2ccc3c(c2)OCO3)n1CC	x	n	n	x	-205.4	n
CC(=O)N1CCc2cc3nc(C)cc(C)c3cc21	n	n	n	u	n	25.1µM
COc1ccc(/C(C)=N/NC(=S)NCc2ccco2)cc1	n	n	u	40µM	n	n
Cc1cc(NC(=O)CCN2CCN(C)CC2)ccc1Br	n	n	n	n	n	n
COc1ccc2c(c1)C1=C(CC2)C(c2ccc(C)cc2)NC(=S)N1 (stereo not given)	n	n	n	39.8µM	n	n
Cc1cc(C)c2c(-n3cccc3)nn(CCCC(=O)NCc3ccc(Cl)cc3)c2n1	x	n	x	n	x	x
